One sequence from article PMC7862700, “An all-to-all approach to the identification of sequence-specific readers for epigenetic DNA modifications on cytosine” can be followed below.

Assay in all cases: DAPPL (digital affinity profiling via proximity ligation, sequencing); 10 mM Tris-HCl pH 7.5, 50 mM NaCl, 1 mM DTT, 4% glycerol, room temperature, 30 min; GST-TFs on glutathione beads, 16-mer random dsDNA library, 0.1% formaldehyde crosslink after washing; high values mean tight binding
Experiment [1] concerns the target T1, FLI1 (Homo sapiens, UniProt Q01543 1-452).
T1 sequence: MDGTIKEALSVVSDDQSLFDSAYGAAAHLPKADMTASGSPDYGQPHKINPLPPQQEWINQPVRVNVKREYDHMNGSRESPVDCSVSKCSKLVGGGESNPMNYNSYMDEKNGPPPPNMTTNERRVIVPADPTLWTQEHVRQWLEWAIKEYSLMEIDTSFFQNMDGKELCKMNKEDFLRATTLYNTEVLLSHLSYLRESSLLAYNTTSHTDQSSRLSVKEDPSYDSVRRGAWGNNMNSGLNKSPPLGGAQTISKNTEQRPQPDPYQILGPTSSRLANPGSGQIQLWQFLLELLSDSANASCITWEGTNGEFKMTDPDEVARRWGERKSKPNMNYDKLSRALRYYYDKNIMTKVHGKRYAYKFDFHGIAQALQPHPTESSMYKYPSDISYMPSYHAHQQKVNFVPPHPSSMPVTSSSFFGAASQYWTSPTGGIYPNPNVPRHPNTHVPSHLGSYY
The conditions noted are these: protein: recombinant; tags: N-terminal GST; dsDNA, one strand shown. The procedure, abridged:
(§1)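 After expression in yeast as GST fusions, human transcription factors were bound to glutathione beads, DNA-barcoded and mixed with a tag-only sample. The pools were incubated with 200 nmole of a 16-mer random double-stranded DNA library in Tris/NaCl/DTT/glycerol buffer (30 min, room temperature), washed and crosslinked with 0.1% formaldehyde. Proximity ligation with BsaI/T4 ligase ran for 1 h at 37 °C, before PCR amplification and sequencing on an Illumina NextSeq500. Binding signal is a hexamer's read frequency for a factor divided by its frequency for the tag-only sample.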

Experiment [2] addresses T2, ELK1 (Homo sapiens, UniProt P19419 1-428).
T2 sequence: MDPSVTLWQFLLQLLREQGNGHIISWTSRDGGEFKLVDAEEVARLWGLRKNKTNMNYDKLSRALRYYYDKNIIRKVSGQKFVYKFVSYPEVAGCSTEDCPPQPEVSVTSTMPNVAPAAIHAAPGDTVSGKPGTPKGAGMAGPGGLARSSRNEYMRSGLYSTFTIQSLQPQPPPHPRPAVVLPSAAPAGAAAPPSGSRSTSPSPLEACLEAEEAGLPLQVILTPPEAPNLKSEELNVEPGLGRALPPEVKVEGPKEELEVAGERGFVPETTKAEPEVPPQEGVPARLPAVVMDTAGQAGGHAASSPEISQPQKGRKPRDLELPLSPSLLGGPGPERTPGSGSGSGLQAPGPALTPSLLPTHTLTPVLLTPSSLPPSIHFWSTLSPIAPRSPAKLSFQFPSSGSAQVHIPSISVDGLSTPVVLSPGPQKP
The note with it: protein: recombinant; tags: N-terminal GST; dsDNA, one strand shown. The procedure, abridged: as §1

The target in experiment [3] is T3, GABPA (Homo sapiens, UniProt Q06546 1-454).
T3 sequence: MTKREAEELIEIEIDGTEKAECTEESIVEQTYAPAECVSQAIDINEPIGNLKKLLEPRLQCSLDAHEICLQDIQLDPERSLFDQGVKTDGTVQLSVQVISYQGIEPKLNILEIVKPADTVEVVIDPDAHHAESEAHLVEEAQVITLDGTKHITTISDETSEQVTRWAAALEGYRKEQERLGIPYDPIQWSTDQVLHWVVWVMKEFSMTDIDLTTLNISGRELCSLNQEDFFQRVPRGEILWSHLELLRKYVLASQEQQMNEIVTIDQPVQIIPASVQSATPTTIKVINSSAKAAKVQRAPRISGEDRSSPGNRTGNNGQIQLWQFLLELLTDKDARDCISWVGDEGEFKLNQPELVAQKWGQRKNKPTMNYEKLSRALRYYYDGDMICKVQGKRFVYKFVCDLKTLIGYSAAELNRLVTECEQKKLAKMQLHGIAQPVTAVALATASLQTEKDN
The conditions noted are these: protein: recombinant; tags: N-terminal GST; dsDNA, one strand shown. Summed up: as §1

Experiment [4] deals with T4, ERG (Homo sapiens, UniProt P11308 1-479).
T4 sequence: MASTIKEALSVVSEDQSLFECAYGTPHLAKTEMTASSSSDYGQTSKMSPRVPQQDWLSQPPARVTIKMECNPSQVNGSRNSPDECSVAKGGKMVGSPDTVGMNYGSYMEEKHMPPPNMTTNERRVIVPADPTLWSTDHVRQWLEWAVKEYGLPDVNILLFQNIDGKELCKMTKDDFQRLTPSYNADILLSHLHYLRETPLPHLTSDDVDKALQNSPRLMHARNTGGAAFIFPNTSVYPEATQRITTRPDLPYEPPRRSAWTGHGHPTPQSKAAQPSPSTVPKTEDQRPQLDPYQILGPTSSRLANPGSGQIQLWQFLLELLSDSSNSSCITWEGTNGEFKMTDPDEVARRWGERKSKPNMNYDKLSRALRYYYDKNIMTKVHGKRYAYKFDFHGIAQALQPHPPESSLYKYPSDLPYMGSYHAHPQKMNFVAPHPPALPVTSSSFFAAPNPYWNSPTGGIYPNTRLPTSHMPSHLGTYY
The conditions noted are these: protein: recombinant; tags: N-terminal GST; dsDNA, one strand shown. The procedure, abridged: as §1

Experiment [5] deals with ELF1 (Homo sapiens, UniProt P32519 1-619). The conditions noted are these: protein: recombinant; tags: N-terminal GST; dsDNA, one strand shown. Summed up:
as §1

Experiment [6] has as its target T5, EHF (Homo sapiens, UniProt Q9NZC4 1-300).
T5 sequence: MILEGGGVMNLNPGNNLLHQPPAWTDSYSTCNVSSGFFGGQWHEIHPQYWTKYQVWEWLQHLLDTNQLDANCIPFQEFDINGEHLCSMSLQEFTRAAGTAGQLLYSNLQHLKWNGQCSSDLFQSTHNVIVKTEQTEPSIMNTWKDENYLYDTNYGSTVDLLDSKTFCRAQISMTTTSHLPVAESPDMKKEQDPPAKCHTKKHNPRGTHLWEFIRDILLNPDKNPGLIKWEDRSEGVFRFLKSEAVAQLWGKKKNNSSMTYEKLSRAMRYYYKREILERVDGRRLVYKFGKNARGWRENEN
The conditions noted are these: protein: recombinant; tags: N-terminal GST; dsDNA, one strand shown. The procedure, abridged: as §1

Experiment [7] deals with SPI1 (Homo sapiens, UniProt P17947 1-270). The conditions noted are these: protein: recombinant; tags: N-terminal GST; dsDNA, one strand shown. Summed up: as §1
Experiment [8] deals with SPIB (Homo sapiens, UniProt Q01892 1-262). The note with it: protein: recombinant; tags: N-terminal GST; dsDNA, one strand shown. The procedure, abridged:
as §1

The target of experiment [9] is T6, ELK3 (Homo sapiens, UniProt P41970 1-407).
T6 sequence: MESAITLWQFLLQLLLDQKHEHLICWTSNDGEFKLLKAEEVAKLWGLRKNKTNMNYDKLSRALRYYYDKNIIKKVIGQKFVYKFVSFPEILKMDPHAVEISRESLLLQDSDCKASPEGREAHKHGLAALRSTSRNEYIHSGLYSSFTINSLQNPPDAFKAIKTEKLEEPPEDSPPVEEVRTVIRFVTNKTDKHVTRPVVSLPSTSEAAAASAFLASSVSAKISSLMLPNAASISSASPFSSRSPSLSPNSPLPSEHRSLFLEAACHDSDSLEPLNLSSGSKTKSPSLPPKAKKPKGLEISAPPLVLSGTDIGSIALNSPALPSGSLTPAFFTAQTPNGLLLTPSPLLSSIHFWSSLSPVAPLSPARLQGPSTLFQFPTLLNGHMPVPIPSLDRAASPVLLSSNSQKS
The conditions noted are these: protein: recombinant; tags: N-terminal GST; dsDNA, one strand shown. Summed up:
as §1

Experiment [10] concerns the target T7, FEV (Homo sapiens, UniProt Q99581 1-238).
T7 sequence: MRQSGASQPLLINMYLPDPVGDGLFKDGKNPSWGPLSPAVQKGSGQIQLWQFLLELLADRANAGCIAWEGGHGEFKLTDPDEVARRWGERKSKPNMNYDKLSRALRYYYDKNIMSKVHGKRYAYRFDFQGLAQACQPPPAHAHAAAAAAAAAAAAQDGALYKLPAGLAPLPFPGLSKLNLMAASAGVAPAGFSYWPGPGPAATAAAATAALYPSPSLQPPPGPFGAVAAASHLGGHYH
The conditions noted are these: protein: recombinant; tags: N-terminal GST; dsDNA, one strand shown. The procedure, abridged:
as §1

Experiment [11] addresses ETV5 (Homo sapiens, UniProt P41161 1-510). The conditions noted are these: protein: recombinant; tags: N-terminal GST; dsDNA, one strand shown. Summed up: as §1
The target in experiment [12] is HSF1 (Homo sapiens, UniProt Q00613 1-529). The note with it: protein: recombinant; tags: N-terminal GST; chain copies: 3; dsDNA, one strand shown. Summed up: as §1
For experiment [13], the target named is T8, SPIC (Homo sapiens, UniProt Q8N5J4 1-248).
T8 sequence: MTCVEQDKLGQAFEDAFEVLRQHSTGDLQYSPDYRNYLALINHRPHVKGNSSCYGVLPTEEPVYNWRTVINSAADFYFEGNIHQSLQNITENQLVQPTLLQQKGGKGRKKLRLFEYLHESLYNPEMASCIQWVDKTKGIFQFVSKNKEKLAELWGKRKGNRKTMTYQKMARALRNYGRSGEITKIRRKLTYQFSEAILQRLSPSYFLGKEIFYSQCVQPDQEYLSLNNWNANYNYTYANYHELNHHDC
The note with it: protein: recombinant; tags: N-terminal GST; dsDNA, one strand shown. Summed up: as §1

For experiment [14], the target named is ELF4 (Homo sapiens, UniProt Q99607 1-663). The conditions noted are these: protein: recombinant; tags: N-terminal GST; dsDNA, one strand shown. The procedure, abridged:
as §1

The target in experiment [15] is T9, ELK4 (Homo sapiens, UniProt P28324-2 1-405).
T9 sequence: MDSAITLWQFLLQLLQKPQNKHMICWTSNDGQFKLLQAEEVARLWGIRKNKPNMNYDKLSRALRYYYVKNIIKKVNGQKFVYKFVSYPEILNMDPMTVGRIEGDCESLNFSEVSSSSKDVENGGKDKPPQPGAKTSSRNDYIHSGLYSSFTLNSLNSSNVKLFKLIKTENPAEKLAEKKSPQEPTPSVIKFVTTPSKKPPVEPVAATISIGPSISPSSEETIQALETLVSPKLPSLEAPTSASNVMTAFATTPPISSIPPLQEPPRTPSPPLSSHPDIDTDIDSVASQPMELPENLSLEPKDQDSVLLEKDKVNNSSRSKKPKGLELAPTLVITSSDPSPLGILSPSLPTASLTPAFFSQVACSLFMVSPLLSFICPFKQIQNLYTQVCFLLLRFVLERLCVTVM
The note with it: protein: recombinant; tags: N-terminal GST; dsDNA, one strand shown. The procedure, abridged:
as §1

Experiment [16] addresses T10, ETV2 (Homo sapiens, UniProt O00321 1-342).
T10 sequence: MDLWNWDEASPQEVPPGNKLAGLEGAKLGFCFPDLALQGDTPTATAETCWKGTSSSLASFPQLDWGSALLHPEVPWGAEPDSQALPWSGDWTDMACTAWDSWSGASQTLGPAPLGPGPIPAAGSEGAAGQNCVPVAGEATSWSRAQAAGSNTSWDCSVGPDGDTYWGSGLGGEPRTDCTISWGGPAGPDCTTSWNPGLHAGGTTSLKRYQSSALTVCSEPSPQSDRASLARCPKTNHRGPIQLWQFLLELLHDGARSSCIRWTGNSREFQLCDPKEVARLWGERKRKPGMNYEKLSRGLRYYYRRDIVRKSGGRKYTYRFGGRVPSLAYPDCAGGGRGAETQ
The note with it: protein: recombinant; tags: N-terminal GST; dsDNA, one strand shown. The procedure, abridged: as §1

The target of experiment [17] is T11, ELF3 (Homo sapiens, UniProt P78545 1-371).
T11 sequence: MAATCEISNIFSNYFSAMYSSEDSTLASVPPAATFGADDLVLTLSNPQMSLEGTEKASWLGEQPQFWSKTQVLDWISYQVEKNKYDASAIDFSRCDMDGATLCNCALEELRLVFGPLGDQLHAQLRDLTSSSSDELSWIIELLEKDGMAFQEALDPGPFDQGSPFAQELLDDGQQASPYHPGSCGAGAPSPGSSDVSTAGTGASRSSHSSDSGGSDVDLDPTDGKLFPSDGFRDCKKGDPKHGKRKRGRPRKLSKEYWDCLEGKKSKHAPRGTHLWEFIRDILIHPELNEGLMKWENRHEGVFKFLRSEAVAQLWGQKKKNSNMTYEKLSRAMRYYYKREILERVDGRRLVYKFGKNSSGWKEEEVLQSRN
The conditions noted are these: protein: recombinant; tags: N-terminal GST; dsDNA, one strand shown. The procedure, abridged: as §1

The target of experiment [18] is ETV1 (Homo sapiens, UniProt P50549 1-477). The note with it: protein: recombinant; tags: N-terminal GST; dsDNA, one strand shown. Summed up:
as §1

Chain of ETV5 (P41161 whole entry): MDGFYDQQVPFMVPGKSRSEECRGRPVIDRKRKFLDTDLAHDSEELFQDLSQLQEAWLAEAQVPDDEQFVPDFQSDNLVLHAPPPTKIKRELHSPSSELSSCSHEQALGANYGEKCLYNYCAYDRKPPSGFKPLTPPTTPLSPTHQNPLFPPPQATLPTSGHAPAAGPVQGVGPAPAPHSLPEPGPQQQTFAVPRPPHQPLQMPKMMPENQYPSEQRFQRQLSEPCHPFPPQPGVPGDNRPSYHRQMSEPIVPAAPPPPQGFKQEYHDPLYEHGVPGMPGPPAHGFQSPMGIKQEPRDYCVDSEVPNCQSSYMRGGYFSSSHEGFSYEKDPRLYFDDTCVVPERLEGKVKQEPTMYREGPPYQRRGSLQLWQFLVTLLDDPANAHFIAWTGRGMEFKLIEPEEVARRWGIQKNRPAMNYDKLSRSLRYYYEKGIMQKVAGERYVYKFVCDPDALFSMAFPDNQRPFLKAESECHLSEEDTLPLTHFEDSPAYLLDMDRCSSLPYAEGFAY
Chain of SPIB (Q01892 whole entry): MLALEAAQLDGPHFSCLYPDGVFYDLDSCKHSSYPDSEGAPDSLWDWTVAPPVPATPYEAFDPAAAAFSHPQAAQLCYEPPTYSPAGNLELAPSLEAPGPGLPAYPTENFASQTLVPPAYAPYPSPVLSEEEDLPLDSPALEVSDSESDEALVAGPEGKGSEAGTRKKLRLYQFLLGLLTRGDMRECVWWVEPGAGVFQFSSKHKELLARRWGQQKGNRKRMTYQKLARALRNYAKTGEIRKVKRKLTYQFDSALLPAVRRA
Chain of ETV1 (P50549 whole entry): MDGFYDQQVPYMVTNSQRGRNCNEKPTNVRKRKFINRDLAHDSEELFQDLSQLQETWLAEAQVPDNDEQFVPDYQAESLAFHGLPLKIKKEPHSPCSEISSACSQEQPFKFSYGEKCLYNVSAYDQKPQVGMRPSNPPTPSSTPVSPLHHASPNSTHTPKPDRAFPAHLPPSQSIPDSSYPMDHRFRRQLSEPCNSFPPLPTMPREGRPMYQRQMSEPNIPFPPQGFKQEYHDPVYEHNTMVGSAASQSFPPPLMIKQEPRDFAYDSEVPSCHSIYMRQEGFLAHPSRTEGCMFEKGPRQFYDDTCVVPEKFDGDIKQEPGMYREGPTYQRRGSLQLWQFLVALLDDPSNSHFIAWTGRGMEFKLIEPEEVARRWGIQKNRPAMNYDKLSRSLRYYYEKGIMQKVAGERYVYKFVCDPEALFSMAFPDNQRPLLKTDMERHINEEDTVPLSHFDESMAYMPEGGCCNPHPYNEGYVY
Chain of HSF1 (Q00613 whole entry): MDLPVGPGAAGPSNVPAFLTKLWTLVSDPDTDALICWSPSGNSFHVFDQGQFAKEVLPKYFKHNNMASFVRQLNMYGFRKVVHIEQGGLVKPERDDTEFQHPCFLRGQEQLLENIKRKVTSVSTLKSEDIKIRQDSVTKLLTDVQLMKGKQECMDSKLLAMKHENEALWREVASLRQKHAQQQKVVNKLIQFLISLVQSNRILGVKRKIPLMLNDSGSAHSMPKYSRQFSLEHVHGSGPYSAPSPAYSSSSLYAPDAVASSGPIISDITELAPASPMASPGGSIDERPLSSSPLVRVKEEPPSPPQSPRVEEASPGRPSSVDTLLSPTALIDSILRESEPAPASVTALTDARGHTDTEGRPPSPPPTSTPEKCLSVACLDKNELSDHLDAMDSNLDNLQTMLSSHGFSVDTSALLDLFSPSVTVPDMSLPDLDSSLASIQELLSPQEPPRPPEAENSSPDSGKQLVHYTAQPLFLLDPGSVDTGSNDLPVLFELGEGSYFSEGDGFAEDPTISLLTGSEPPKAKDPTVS
Chain of ELF1 (P32519 whole entry): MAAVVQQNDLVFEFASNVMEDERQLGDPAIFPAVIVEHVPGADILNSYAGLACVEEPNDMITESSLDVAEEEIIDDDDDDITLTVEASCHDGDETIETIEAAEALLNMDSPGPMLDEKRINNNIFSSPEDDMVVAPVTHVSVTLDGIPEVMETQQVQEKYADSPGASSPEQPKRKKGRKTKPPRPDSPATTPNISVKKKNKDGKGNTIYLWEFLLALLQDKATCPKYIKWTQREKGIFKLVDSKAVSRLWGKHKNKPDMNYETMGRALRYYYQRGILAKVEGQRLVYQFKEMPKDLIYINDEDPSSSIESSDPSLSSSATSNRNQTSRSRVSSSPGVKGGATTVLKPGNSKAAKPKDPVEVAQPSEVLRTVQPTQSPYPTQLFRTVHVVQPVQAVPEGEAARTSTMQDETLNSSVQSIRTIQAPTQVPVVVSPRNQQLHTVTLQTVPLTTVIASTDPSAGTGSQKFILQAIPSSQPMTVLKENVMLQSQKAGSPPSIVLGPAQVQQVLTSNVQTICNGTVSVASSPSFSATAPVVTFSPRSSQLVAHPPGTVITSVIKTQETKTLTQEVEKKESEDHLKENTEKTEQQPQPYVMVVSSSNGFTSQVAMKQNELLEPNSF
Chain of ELF4 (Q99607 whole entry): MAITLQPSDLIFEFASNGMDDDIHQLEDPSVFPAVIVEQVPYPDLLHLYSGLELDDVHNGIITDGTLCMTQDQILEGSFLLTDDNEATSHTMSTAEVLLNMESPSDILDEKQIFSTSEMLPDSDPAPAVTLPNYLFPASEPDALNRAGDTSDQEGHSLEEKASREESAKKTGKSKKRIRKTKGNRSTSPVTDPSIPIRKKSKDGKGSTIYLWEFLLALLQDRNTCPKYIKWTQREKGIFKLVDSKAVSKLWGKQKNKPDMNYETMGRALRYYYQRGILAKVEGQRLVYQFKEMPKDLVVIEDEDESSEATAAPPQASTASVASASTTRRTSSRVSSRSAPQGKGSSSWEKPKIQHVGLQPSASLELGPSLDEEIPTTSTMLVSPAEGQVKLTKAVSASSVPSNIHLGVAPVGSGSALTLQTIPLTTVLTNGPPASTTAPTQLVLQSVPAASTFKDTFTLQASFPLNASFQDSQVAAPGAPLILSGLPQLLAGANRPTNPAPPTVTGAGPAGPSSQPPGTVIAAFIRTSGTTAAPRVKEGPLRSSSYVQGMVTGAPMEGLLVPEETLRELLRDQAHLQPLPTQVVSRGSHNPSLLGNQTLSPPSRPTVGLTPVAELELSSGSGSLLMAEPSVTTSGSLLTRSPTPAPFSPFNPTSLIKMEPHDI

As for CACGAC, the binding signal in [1] is 1.27 fold enrichment (6-mer frequency, TF over GST control); in experiment [2], 1.29 fold enrichment (6-mer frequency, TF over GST control); in [3] it was 1.33 fold enrichment (6-mer frequency, TF over GST control); in experiment [4], 1.22 fold enrichment (6-mer frequency, TF over GST control); in experiment [5], 1.21 fold enrichment (6-mer frequency, TF over GST control); in experiment [6], 1.28 fold enrichment (6-mer frequency, TF over GST control). The binding signal is 1.14 fold enrichment (6-mer frequency, TF over GST control) in [7]; 1.23 fold enrichment (6-mer frequency, TF over GST control) in experiment [8]; 1.29 fold enrichment (6-mer frequency, TF over GST control) in [9]; 1.29 fold enrichment (6-mer frequency, TF over GST control) in experiment [10]; 1.28 fold enrichment (6-mer frequency, TF over GST control) in [11]; 1.05 fold enrichment (6-mer frequency, TF over GST control) in experiment [12]. Moreover, the binding signal in [13] was 1.26 fold enrichment (6-mer frequency, TF over GST control); in experiment [14] it was 1.35 fold enrichment (6-mer frequency, TF over GST control); in [15] it was 1.53 fold enrichment (6-mer frequency, TF over GST control); in experiment [16], 1.34 fold enrichment (6-mer frequency, TF over GST control); in [17], 1.32 fold enrichment (6-mer frequency, TF over GST control); in experiment [18] it was 1.15 fold enrichment (6-mer frequency, TF over GST control).
